Compound activity as filed in PubChem BioAssay.
CYP2C9 act: increases human cytochrome P450 2C9 activity; AID 1024; recombinant CYP2C9, luciferin-H conversion, luminescence; hits give high values; factor 1 = untreated enzyme, 0 = blocked; activation factor at 5 µM; P11712; 96,000 tested, 1.4% active;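 active = activation factor of 2 or more for CYP2C9 at a 5 µM dose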;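 note: 0 = sulfaphenazole-blocked wells and 1 = vehicle-only wells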
CYP2C19 act: activators of human cytochrome P450 2C19; P33261; recombinant CYP2C19, luciferin-H EGE luminescence; hits give high values; 0 = fully inhibited enzyme, 1 = untreated enzyme; activation factor at 5 µM; 96,000 tested, under 10 active;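 active = activation factor of at least 2 at 5 µM in the primary screen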;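 note: 0 = wells with 2.5 mM tranylcypromine and 1 = vehicle-only wells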
Target sequence (P33261 whole entry, looked up): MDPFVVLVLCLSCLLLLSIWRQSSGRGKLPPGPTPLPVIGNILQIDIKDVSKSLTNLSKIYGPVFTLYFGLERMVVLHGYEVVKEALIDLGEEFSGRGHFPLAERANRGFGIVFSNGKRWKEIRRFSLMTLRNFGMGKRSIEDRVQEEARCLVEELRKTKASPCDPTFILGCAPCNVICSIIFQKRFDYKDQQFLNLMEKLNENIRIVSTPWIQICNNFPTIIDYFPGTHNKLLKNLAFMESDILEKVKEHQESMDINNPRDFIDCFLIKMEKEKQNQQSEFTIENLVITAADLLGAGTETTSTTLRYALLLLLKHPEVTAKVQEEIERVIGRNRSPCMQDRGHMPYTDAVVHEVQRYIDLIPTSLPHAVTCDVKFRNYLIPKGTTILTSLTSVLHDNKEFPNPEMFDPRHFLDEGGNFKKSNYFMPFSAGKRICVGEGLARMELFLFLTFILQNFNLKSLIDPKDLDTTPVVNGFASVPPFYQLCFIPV
CYP2C19 inh: blocks human cytochrome P450 2C19 | P33261 | CYP2C19 Supersomes, luciferin-H EGE luminescence, 30 min | inhibition, % at 5 µM | 96,000 tested, 21% active | AID 778;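 active = CYP2C19 inhibition above a set limit at 5 µM in the primary screen, cut at about 50% in these data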;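 note: plate controls were negative control wells for no effect and 2.5 mM tranylcypromine positive control for full effect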
sEH activator: increases human soluble epoxide hydrolase activity; purified human sEH enzymatic activity, activator screen; AID 717; P34913; 91,000 tested, 0.04% active; activation, % at 2 µM; in the data active = activation above about 37%
CYP2C9 inh: blocks human cytochrome P450 2C9; CYP2C9 Supersomes, luciferin-H conversion, luminescence; inhibition, % at 5 µM; 96,000 tested, 20% active;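 active = blocking of liver enzyme CYP2C9 beyond about 50% at 5 µM, limit read from the data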
sEH inh: blocks human soluble epoxide hydrolase activity; P34913; recombinant human sEH enzymatic activity assay; inhibition, % at 2 µM; 91,000 tested, 0.34% active; AID 707; in the data active = inhibition above about 80%
The depositor's hits bear a star; . = no result given. Hits are enriched below; roughly 27% of the tested compounds scored in any of these assays.

SMILES | CYP2C9 act | CYP2C19 act | CYP2C19 inh | sEH activator | CYP2C9 inh | sEH inh
O=C(N1CCOCC1)N1CCN(C(=O)N2CCOCC2)CC1 | . | . | . | 10 | . | -8
COc1ccc(CCNC(=O)c2oc3ccc(S(=O)(=O)N4CCOCC4)cc3c2C)cc1OC | 0.3 | 0.7 | 33 | -10 | 73* | 12
CC1CN(C(=O)COc2ncnc3ccccc23)CC(C)O1 (stereo not drawn) | 1 | 1 | -4 | 29 | -2 | -31
C=CCS(=O)(=O)c1nc2ccccc2s1 | 1.3 | 1 | -1 | -5 | -29 | 5
Cc1ccc(NC(=O)Nc2ncccc2C)cc1 | 1 | 0.8 | 21 | -4 | 0 | 4
Cc1ccc2c(c1)nnn2C1CCN(S(=O)(=O)c2ccc(C(=O)NC3CCCC3)cc2)CC1 | 0.5 | 0.8 | 21 | . | 50* | .
O=C1C(c2ccc(F)cc2)N(CC2COc3ccccc3O2)C(=O)CN1C1CCCCC1 (stereo not drawn) | 0.7 | 1 | -2 | -2 | 28 | 5
CCOC(=O)C1CCN(C(=O)CSc2ccccc2)CC1 | 0.7 | 0.4 | 64* | 2 | 31 | -4
O=C(c1ccccc1)N1CCN(S(=O)(=O)N2CCCCC2)CC1 | 0.5 | 0.1 | 87* | -13 | 49 | 12
C=C(C)c1cccc(C(C)(C)NC(=O)NCCCN2CCCC2=O)c1 | 0.9 | 0.9 | 11 | -16 | 13 | 16
O=c1[nH]c(SCc2ccccc2Cl)nc2c1cnn2-c1ccccc1 | 1 | 1.1 | -6 | . | 2 | .
O=C(NCc1cccs1)C1CCCCC1 | 0.9 | 0.5 | 51* | 4 | 12 | -6
Cn1c(NC(=O)c2ccc(Cl)cc2)c(-c2ccccn2)c(=O)c2ccccc21 | 0.9 | 0.8 | 16 | -9 | 9 | 13
CC1(C)Cc2c(C#N)c(SCC(=O)c3ccccc3)nc(N3CCCC3)c2CO1 | . | . | . | -49 | . | 51
CSc1ccccc1NC(=O)Nc1ccc(Cl)cc1 | 0.5 | 0.2 | 85* | -20 | 53* | 20
CC1CCc2nn(CC(=O)NC3CCCC3)cc2C1 (stereo not drawn) | 0.7 | 0.4 | 59* | 1 | 29 | -2
O=C(O)C1CC=CCC1C(=O)N1CCCC1 (stereo not drawn) | 0.9 | 1.1 | -10 | -6 | 9 | 6
COCCn1nnnc1C(C(C)C)N(Cc1cccnc1)Cc1ccccc1Cl (stereo not drawn) | 0.6 | 0 | 95* | -5 | 43 | 7
CC(=O)Nc1nc2ccc(-c3nc4ccccc4o3)cc2s1 | . | . | . | -8 | . | 12
CCCc1c(C)[nH]c2ccccc2c1=O | 3.2* | 1.1 | -6 | -8 | -224 | 8
O=C(CS(=O)(=O)Cc1ccccc1)NCc1ccc2c(c1)OCO2 | 1 | 1 | 1 | -11 | -3 | 11
COc1cccc(C2=NOC(C(=O)NCC3CCCO3)C2)c1 (stereo not drawn) | 1.7 | 0.9 | 11 | 14 | -70 | -15
O=C(c1cn(CC(=O)N2CCCC2)c2ccccc12)C1CCCCC1 | 0.5 | 0.5 | 54* | -13 | 50* | 12
CCn1c(SC/C=C/c2ccccc2)nnc1-c1cccs1 | 0.2 | 0 | 99* | 10 | 82* | -7
CN(C)c1ccnc(N(Cc2ccccc2)Cc2ccccc2)c1C#N | 0.1 | 0 | 96* | 13 | 95* | -10
SMILES | CYP2C9 act | CYP2C19 act | CYP2C19 inh | sEH activator | CYP2C9 inh | sEH inh
CCOc1cc2[nH]c(=S)n(CCCCC(=O)NCc3ccco3)c(=O)c2cc1OCC | 0.3 | 1 | -1 | . | 72* | .
Cc1nc(SCC(=O)Nc2ccc(C)c(F)c2)c2oc3ccccc3c2n1 | 0.1 | 0.2 | 79* | -10 | 93* | 10
Cn1c(=O)n(CC(=O)NCc2cccnc2)c2ccccc21 | 1.1 | 1.1 | -5 | 0 | -10 | 0
COc1cccc(CN(Cc2ccco2)C(c2ccc(F)cc2)c2nnnn2C(C)(C)C)c1 (stereo not drawn) | 0.5 | 0.6 | 44 | 16 | 51* | -19
COCCCNC(=O)c1ccc(N2CCCC2)c(NS(=O)(=O)c2ccc(C)cc2)c1 | 0.7 | 0.6 | 36 | . | 31 | .
COc1ccc(NC(=O)C23CC4CC(C2)CC(n2cnc(Br)n2)(C4)C3)cc1Cl | 1 | 0.9 | 10 | -46 | 0 | 47
Cn1c(SCC(=O)NC(c2ccccc2)c2ccccc2)nnc1-c1cccs1 | 0.5 | 0.6 | 37 | -1 | 46 | 2
CCOC(=O)Nc1nc(-c2ccccc2)c(C(=O)c2ccc(Cl)cc2)s1 | 0.4 | 0.3 | 73* | 5 | 64* | -3
CCOC(=O)C1=C(C)NC(=S)N(C(C)=O)C1c1ccccc1 (stereo not drawn) | . | . | . | 0 | . | -2
CCOC(=O)c1cc(C(O)(C(F)(F)F)C(F)(F)F)c(/N=C/N(C)C)o1 | 0.9 | 1 | 4 | 2 | 9 | -1
CCCN(CCC)CCNC(=O)C(NS(=O)(=O)c1ccc2c(c1)CCC(=O)N2)c1ccccc1 (stereo not drawn) | 1 | 1 | -3 | 1 | 1 | -5
O=C(NC1CCS(=O)(=O)C1)Oc1ccc(Cl)cc1 (stereo not drawn) | 1.1 | 1.1 | -9 | -4 | -10 | 1
O=c1oc2ccccc2c2nccnc12 | 1.2 | 1.1 | -14 | -5 | -16 | 3
CCCCCCNC(=O)C(C(=O)OCC)C1CCCCC1 (stereo not drawn) | 0.6 | 0.5 | 48 | 12 | 44 | -11
CCCN(CCC)CCCNC(=O)C1c2cc(OC)c(OC)cc2C(=O)N(C)C1c1cccs1 (stereo not drawn) | 1 | 1 | 0 | -5 | -5 | 1
COCCn1nnnc1C(CC(C)C)N1CCN(c2cccc(OC)c2)CC1 (stereo not drawn) | 0.2 | 0.2 | 81* | . | 75* | .
Cc1ccc(C(=O)Nc2nc(=O)n(C(=O)c3ccccc3C)s2)cc1 | 0.2 | 0.7 | 31 | -1 | 82* | 2
COCCN(C(=O)COc1ccc(Cl)cc1)c1nnc(-c2cccnc2)s1 | . | . | . | -2 | . | 5
CCCc1nc(SCC(=O)N2CCCc3ccccc32)c2c(=O)n(C)c(=O)n(C)c2n1 | 0.1 | 0.8 | 17 | 6 | 94* | -6
CCC(=O)NCCc1nc2cc(NC(=O)c3ccccc3OC)ccc2n1C | 1.1 | 1 | -1 | 2 | -8 | -2
CCOC(=O)c1sc(NC(=S)NC(=O)c2ccccc2Cl)c(C(=O)OCC)c1C | 0.6 | 0.8 | 19 | 4 | 41 | -6
CC(=O)c1ccccc1OCCCN1CCCCC1 | 0.9 | 1 | 3 | . | 7 | .
COc1ccccc1CNC(=O)CN1CCN(Cc2ccc(Cl)cc2)C1=O | . | . | . | -5 | . | 4
Nc1ccc(C23CC4CC(CC(O)(C4)C2)C3)cc1 | 0.8 | 0.1 | 91* | -6 | 24 | 8
O=C(CN(C(=O)CNS(=O)(=O)c1ccccc1)C1CCCC1)NCc1ccco1 | 0.8 | 0.5 | 46 | . | 18 | .
COC(=O)c1c(NC(=O)c2ccc(C)c(S(=O)(=O)Nc3ccccc3C)c2)sc2c1CCCC2 | 0.4 | 1 | 2 | 8 | 59* | -10
CCNCc1cc(Br)c(OCC(=O)Nc2ccccc2)c(OC)c1 | . | . | . | -10 | . | 14
COc1ccccc1-c1cc(C(=O)N/N=C/c2sccc2C)c2ccccc2n1 | 0.3 | 0.6 | 39 | -10 | 75* | 11
